Source: PubChem
Sampled rows, rich in hits. Any-hit rate of the full collection: about 3.5%.
FBW7 act: FBW7 E3 ligase activators, primary screen, biochemical, AlphaScreen, human | AlphaScreen FBW7–phospho-cyclin E peptide binding, activator screen | normalized activity (activation), % at 26.1 µM | F-box/WD repeat-containing protein 7 (Homo sapiens), Q969H0 | 650,000 compounds, 0.13% hits; in the data active means normalized activity above about 1.9%;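 further: purified mutant Fbw7 with reduced substrate affinity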
GPR151 activ: activators of human GPR151, primary screen, cell-based, PathHunter beta-arrestin, luminescence. G-protein coupled receptor 151 (Homo sapiens), Q8TDV0. PathHunter beta-arrestin GPR151 cells. activation, % at 11.2 µM. 650,000 compounds, 1% hits; in the data active means activation above about 4.9%
MITF inh: MITF inhibitors, primary screen, biochemical, AlphaScreen, human; Microphthalmia-associated transcription factor (Homo sapiens), O75030; 650,000 compounds, 0.91% hits; inhibition, % at 2.6 µM; AID 1259374, 2018; AlphaScreen MITF homodimerization, bead proximity signal; in the data active means inhibition above about 50%
TEAD-YAP inh: TEAD-YAP interaction inhibition, primary screen, TEAD-YAP interaction inhibitor project, luminescence, HEK-TIYL cells. inhibition, % at 9.12 µM. TEAD-Gal4/YAP UAS-luciferase luminescence. AID 1259422, 2018. 640,000 compounds, 1.4% hits; in the data active means inhibition above about 32%
GPR151 confirm: GPR151 activators, triplicate retest, confirmation, cell-based, PathHunter beta-arrestin, luminescence | shares compounds with GPR151 activ | GPR151 PathHunter beta-arrestin cells, 90 min; % of EA-reagent control over plate median | activation, % at 11.2 µM | 6,700 tested, under 10 active | AID 1508609, 2020;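 active means mean percent activation across replicates above the confirmation screen cutoff of 4.91%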
GPR119 ag: GPR119 activators in beta-arrestin cells, counter-screen for GPR151 activator project, cell-based, PathHunter beta-arrestin, luminescence, triplicate | AID 1508611, 2020 | shares compounds with GPR151 activ | activation, % at 11.2 µM | 90 min; 0 = compound-well median, 100 = enzyme-acceptor control | 6,700 compounds, 0.3% hits;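 active means mean percent activation in the counterscreen above 29.09%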;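 further: counterscreen on off-target GPR119 to flag nonselective hits from the GPR151 activator screen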
Target sequence (Q8TDV5 whole entry, looked up): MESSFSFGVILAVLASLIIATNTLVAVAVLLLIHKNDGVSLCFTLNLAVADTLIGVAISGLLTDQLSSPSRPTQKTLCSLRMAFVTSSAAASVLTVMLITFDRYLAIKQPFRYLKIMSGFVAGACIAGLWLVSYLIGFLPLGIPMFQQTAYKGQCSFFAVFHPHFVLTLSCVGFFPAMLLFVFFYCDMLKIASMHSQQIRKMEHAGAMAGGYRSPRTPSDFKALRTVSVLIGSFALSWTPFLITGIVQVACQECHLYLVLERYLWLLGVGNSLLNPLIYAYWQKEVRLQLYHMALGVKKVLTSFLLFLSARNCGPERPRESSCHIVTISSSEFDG
Each line names hits and unclear results; the compound was inactive in the other large screens (follow-up assays come after a bar, where shown); ! = not confirmed by another sample.

CCCN(CC(=O)Nc1ccccc1C)C(=O)CCl	GPR151 activ 8.4, TEAD-YAP inh 71.7 | GPR151 confirm inactive | GPR119 ag inactive
O=C(O)CCCc1nc2ccc([N+](=O)[O-])cc2[nH]1	none
Cc1ccc(OCC(=O)Nc2ccc(Br)cn2)c(C)c1	GPR151 activ 8.3 | GPR151 confirm inactive | GPR119 ag inactive
OCC1CCCCN1Cc1cccc(Cl)c1Cl (configuration not stated)	none
O=C(NCCC1=CCCCC1)c1cc(S(=O)(=O)NCCc2ccccc2)ccc1F	GPR151 activ 9.7 | GPR151 confirm inactive | GPR119 ag inactive
O=C(Cn1nnc(-c2ccccc2Cl)n1)Nc1ccccc1Cl	GPR151 activ 4.9 | GPR151 confirm inactive | GPR119 ag inactive
COCCCNC(=S)N1CCCC(c2nc3ccc(C)cc3[nH]2)C1 (configuration not stated)	GPR151 activ 5.2 | GPR151 confirm inactive | GPR119 ag inactive
NC(=O)NNC(c1ccccc1)c1ccccc1	none
O=C(N/N=C/c1ccncc1)c1cc(Br)ccc1OCc1ccccc1	GPR151 activ 5.1 | GPR151 confirm inactive | GPR119 ag inactive
CC1(C)Cc2ccccc2/C(=C/C(=O)C(=O)NCc2ccccc2)N1	GPR151 activ 6.6 | GPR151 confirm inactive | GPR119 ag inactive
CN(C)c1cccc(C(=O)OCc2nnc(-c3ccccc3)o2)c1	GPR151 activ 6.6 | GPR151 confirm inactive | GPR119 ag inactive
COc1ccc(CCNc2nc(-c3ccccc3)nc3c2ncn3-c2ccsc2)cc1	none
CCC(CO)NC(=O)c1ccc(S(=O)(=O)N2CCCCC2)cc1 (configuration not stated)	none
COc1ccc(CCN(C)CCCC(C#N)(c2cc(OC)c(OC)c(OC)c2)C(C)C)cc1OC (configuration not stated)	GPR151 activ 5.6 | GPR151 confirm inactive | GPR119 ag inactive
COC(=O)C12CC3C(C1C(C)=NN2C(C)=O)C3(C)C (configuration not stated)	none
CCCCNCc1cc(Cl)c(OCC(=O)NC(C)(C)C)c(OCC)c1	GPR151 activ 7.0 | GPR151 confirm inactive | GPR119 ag inactive
COc1ccc(N(CC(=O)NCCC(C)C)C(=O)c2snc(C(N)=O)c2N)c(OC)c1	none
O=S(=O)(Nc1ccc(-c2nc3ccccc3[nH]2)cc1)c1ccc(-n2cccn2)cc1	GPR151 activ 5.8 | GPR151 confirm inactive | GPR119 ag inactive
COc1cc(NC(=O)C2CCCCC2)c2ncccc2c1	GPR151 activ 5.3 | GPR151 confirm inactive | GPR119 ag inactive
CCc1nnc(NC(=O)CCCN2C(=O)c3cccc4cccc(c34)C2=O)s1	none
O=C(Cc1cccc2ccccc12)Nc1nnc(-c2ccc(Cl)s2)o1	GPR151 activ 5.1 | GPR151 confirm inactive | GPR119 ag inactive
O=C(CCC1(Cc2ccccc2)CCC(=O)N1)NCCn1ccc2ccccc21 (configuration not stated)	none
COc1ccc(C2C=C(c3cccs3)Nc3ncnn32)cc1 (configuration not stated)	none
COc1cccc(NC(=O)c2c(Cl)nc(C)c(Cl)c2C)c1	none
C/C=C/c1ccc(OCCCNC)c(OC)c1	GPR151 activ 6.1 | GPR151 confirm inactive | GPR119 ag inactive
COc1cc(Nc2nc(NCc3cccc(C(F)(F)F)c3)c3ncn(CCN4CCCC4=O)c3n2)cc(OC)c1OC	GPR151 activ 5.3 | GPR151 confirm inactive | GPR119 ag inactive
CC(C)CN1C(=O)C(=O)N(CCOc2ccc(Br)cc2)C1=O	none
O=C(Oc1cccc(OC(=O)c2ccccc2F)c1)c1ccccc1F	GPR151 activ 5.6 | GPR151 confirm inactive | GPR119 ag inactive
Cc1ccc(/C=C/c2onc(C)c2S(=O)(=O)N2CCC(C(=O)NC(C)C)CC2)cc1	none
O=C1CCC(c2sc(Cl)c(Cl)c2Cl)=NN1c1ccccc1	GPR151 activ 12 | GPR151 confirm inactive | GPR119 ag inactive
Cc1cc(C)n(C(=O)CSc2ccc(Cl)cc2)n1	GPR151 activ 7.8 | GPR151 confirm inactive | GPR119 ag inactive
CC(=O)NC1CCN(C(=O)Nc2cccc(F)c2)CC1	none
Cc1ccc(OCCN2CCOCC2)c([N+](=O)[O-])c1	none
Cc1nonc1CC(=O)N1CCCC(CCC(=O)N(C)CCc2ccccn2)C1 (configuration not stated)	GPR151 activ 7.7 | GPR151 confirm inactive | GPR119 ag inactive
O=c1oc2ccc(Br)cc2cc1-c1csc(-c2ccccc2)n1	GPR151 activ 5.2 | GPR151 confirm inactive | GPR119 ag inactive
OC(COc1ccc2ccccc2c1Cl)Cn1ccnc1 (configuration not stated)	GPR151 activ 5.0 | GPR151 confirm inactive | GPR119 ag inactive
Nc1ccccc1SC1=CS(=O)(=O)c2ccccc21	none
COc1cc(-c2nc(Nc3ccccc3Cl)c3ccccc3n2)cc(OC)c1OC	none
O=S(=O)(NCC(c1ccco1)S(=O)(=O)c1ccc(F)cc1)c1cccs1 (configuration not stated)	GPR151 activ 11 | GPR151 confirm inactive | GPR119 ag inactive
CCOC(=O)C1CCN(C2CCCC(C)C2)CC1 (configuration not stated)	none
Cc1c(C#N)c(O)n(CCO)c(=O)c1N=Nc1ccccc1C(=O)O	none
Cc1ccc(-c2c(Nc3ccccc3F)c(=O)c2=O)cc1C	GPR151 activ 5.8, TEAD-YAP inh 49 | GPR151 confirm inactive | GPR119 ag inactive
Cc1ccccc1N1CC(C(=O)OCC(=O)c2ccc(Cl)cc2)CC1=O (configuration not stated)	none
COc1ccc(S(=O)(=O)NCC(c2ccco2)N(C)C)cc1F (configuration not stated)	GPR151 activ 6.5 | GPR151 confirm inactive | GPR119 ag inactive
Oc1ccc(C2CNCCc3c2cc(O)c(O)c3Cl)cc1 (configuration not stated)	GPR151 activ 6.6! | GPR151 confirm inactive | GPR119 ag inactive
COc1ccc(/C=c2/sc3nc4ccccc4n3c2=O)c(OC)c1	none
